# CYP2C19 activ – human CYP2C19 activators, primary screen, biochemical, luminescence; Cytochrome P450 2C19 (Homo sapiens), P33261; recombinant CYP2C19, luciferin-H EGE luminescence; hits give high values; 0 = fully inhibited enzyme, 1 = untreated enzyme; activation factor at 5 µM; 96,000 tested, under 10 active; AID 1025, 2008;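 active = activation factor of at least 2 at 5 µM in the primary screen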;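 note: 0 = wells with 2.5 mM tranylcypromine and 1 = vehicle-only wells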
# Target sequence (P33261 whole entry, looked up): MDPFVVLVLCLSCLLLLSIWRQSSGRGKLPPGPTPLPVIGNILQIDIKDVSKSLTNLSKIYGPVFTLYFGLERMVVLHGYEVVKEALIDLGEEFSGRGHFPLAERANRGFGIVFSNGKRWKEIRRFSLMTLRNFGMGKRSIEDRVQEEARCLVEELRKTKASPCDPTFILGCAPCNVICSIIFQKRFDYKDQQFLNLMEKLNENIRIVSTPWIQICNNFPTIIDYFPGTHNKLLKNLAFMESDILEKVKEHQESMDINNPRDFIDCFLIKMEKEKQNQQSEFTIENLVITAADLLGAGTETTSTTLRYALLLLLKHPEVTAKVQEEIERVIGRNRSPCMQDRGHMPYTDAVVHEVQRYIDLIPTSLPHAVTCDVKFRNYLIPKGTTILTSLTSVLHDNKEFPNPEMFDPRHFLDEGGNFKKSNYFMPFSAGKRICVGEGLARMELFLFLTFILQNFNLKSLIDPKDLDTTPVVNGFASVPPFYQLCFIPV
# CYP2C9 inhib – blockers of cytochrome P450 2C9 activity – biochemical, luminescence, ADME assay, primary screen; P11712; CYP2C9 Supersomes, luciferin-H conversion; inhibition, % at 5 µM; hit rate 20% among 96,000;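 active = blocking of liver enzyme CYP2C9 beyond about 50% at 5 µM, limit read from the data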
# CYP2C19 inh – blockers of cytochrome P450 2C19 activity – biochemical, luminescence, ADME assay, primary screen; P33261; CYP2C19 Supersomes, luciferin-H EGE luminescence, 30 min; inhibition, % at 5 µM; hit rate 21% among 96,000; AID 778, 2007;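 active = CYP2C19 inhibition above a set limit at 5 µM in the primary screen, cut at about 50% in these data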;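 note: plate controls were negative control wells for no effect and 2.5 mM tranylcypromine positive control for full effect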
# CYP2C9 act – human CYP2C9 activators, primary screen, biochemical, luminescence. recombinant CYP2C9, luciferin-H conversion; hits give high values; factor 1 = untreated enzyme, 0 = blocked. activation factor at 5 µM. hit rate 1.4% among 96,000. AID 1024, 2008;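 active = activation factor of 2 or more for CYP2C9 at a 5 µM dose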;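 note: 0 = sulfaphenazole-blocked wells and 1 = vehicle-only wells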
# An asterisk follows results filed as active. In the library only some 31% were active in any assay of this set; here they are far more common.
SMILES,CYP2C19 activ,CYP2C9 inhib,CYP2C19 inh,CYP2C9 act
COc1ccc(C2C=C(c3ccccc3)Nc3ncnn32)cc1 (stereo not given),0.9,-6,14,1.1
Cn1c(-c2cccc(Br)c2)cnc1NCc1cccnc1,0.2,64*,77*,0.4
Cc1cc(C(=O)CSc2n[nH]c(N)n2)c(C)n1-c1cc(F)ccc1F,0.2,54*,76*,0.5
CN=C(NC)SC1CC(=O)N(c2ccccc2)C1=O (stereo not given),0.9,-37,11,1.4
Cc1cc(C)n(CC(O)Cn2c3ccccc3c3ccccc32)n1 (stereo not given),0.2,61*,82*,0.4
CN1CCN(Cc2ccc(-c3ccc(Cl)cc3)o2)CC1,0.4,7,57*,0.9
Cc1cc(=O)[nH]c(Nc2ccc(C(=O)OC(C)C)cc2)n1,0.7,27,26,0.7
O=C1OCCC1Sc1nc2ccccc2n1Cc1ccccc1 (stereo not given),0.2,55*,82*,0.5
COc1ccc2c(c1)CCCC21NC(=O)NC1=O (stereo not given),1.1,-28,-10,1.3
CC(=O)N(Cc1ccco1)C1(C(=O)NC2CCCC2)CCCCC1,0.9,13,10,0.9
CCCn1c(CNc2ccc(Br)cc2)nc2ccccc21,0,92*,98*,0.1
Cc1cccc(-c2noc(Cc3ccc(Cl)cc3)n2)c1,0.2,56*,80*,0.4
O=C(CCc1ccccc1)NC(NC(=S)Nc1ccc(Cl)cc1)C(Cl)(Cl)Cl (stereo not given),0.7,92*,27,0.1
O=C(Nc1nc(-c2ccccc2)cs1)C1CCCCN1S(=O)(=O)c1ccccc1 (stereo not given),0.3,92*,72*,0.1
O=C(O)COc1ccc2c3c(c(=O)oc2c1)CCC3,1,4,-2,1
CN(C)S(=O)(=O)c1ccc(-c2ccccc2)cc1,0.6,40,36,0.6
CCc1cc(C(=O)Cc2nc3ccccc3[nH]2)c(O)cc1O,0.1,54*,87*,0.5
Cc1ccc(C(=O)CSc2nc3ccccc3c(=O)[nH]2)cc1,0.6,75*,43,0.3
CCC(CC)C(=O)Nc1cccc(/C(C)=N/NC(=O)c2c(Br)cnn2C)c1,1,13,-4,0.9
CC(=O)Nc1ccc(S(=O)(=O)N2CCCN(S(=O)(=O)c3ccc(C)cc3)CC2)cc1,0.7,43,29,0.6
Cn1c(=O)c2c(nc(CN3CCN(c4ccccc4)CC3)n2Cc2ccccc2Cl)n(C)c1=O,1,-13,-1,1.1
O=c1c2[nH]c3cccc(Cl)c3c2ncn1Cc1ccncc1,0.4,52*,58*,0.5
Cc1ccc2nc(-c3ccc(NC(=O)CN(c4ccccc4C)S(C)(=O)=O)cc3)sc2c1,0.1,20,92*,0.8
COc1ccc(-c2noc(CCC(=O)Nc3cccc(C)c3)n2)cc1,0.7,13,31,0.9
CC(C)c1nnc(NC(=O)CN(C)S(=O)(=O)c2ccc3c(c2)OCCO3)s1,0.8,-43,16,1.4
SMILES,CYP2C19 activ,CYP2C9 inhib,CYP2C19 inh,CYP2C9 act
COc1ccc(CCNC(=O)CSc2nnc(-c3ccccc3)o2)cc1OC,0.2,46,81*,0.5
Cc1cc(C)c2nc(Cl)c(CN(Cc3ccco3)C(=O)Nc3ccccc3C)cc2c1,0.9,75*,14,0.2
CCCn1c(SCC(=O)Nc2sc(C)c(C)c2C(=O)OC)nc2c1c(=O)n(C)c(=O)n2C,0.8,12,16,0.9
C=CCn1c(C)cc(C(=O)CN2C(=O)NC3(CCCc4ccccc43)C2=O)c1C (stereo not given),0.6,82*,44,0.2
C#CC1(O)CC(C)NCC1(C)CCC#N (stereo not given),1.1,-1,-8,1
Nc1nc(SCC(=O)Nc2ccc(Br)cc2F)n[nH]1,0.1,49,93*,0.5
Cc1nc2ccc(NC(=O)Cn3cnc4c3c(=O)n(C)c(=O)n4C)cc2s1,1,13,1,0.9
CCOC(=O)c1sc(NS(=O)(=O)c2ccc(NC(C)=O)cc2)nc1C,0.8,45,15,0.6
O=C(CN1CCC(C(=O)c2ccc(F)cc2)CC1)Nc1ccccc1,0.6,57*,37,0.4
COc1ccc(CCCc2nnc(SCC(=O)Nc3ncc(C)s3)o2)cc1,0.7,48,33,0.5
Cc1ccccc1N(Cc1nnc2n1CCCCC2)C(=O)Nc1ccccc1,1,-17,-1,1.2
Cn1nnnc1SCC(=O)Nc1ccccc1C(=O)NCc1ccccc1,1.2,7,-17,0.9
Cc1c(C(=O)NC2CCCCC2)oc2c1C(=O)CC(C)(C)C2,0.8,20,16,0.8
OCCN(CCO)Cc1ccc(Br)cc1,0.8,0,19,1
COc1ccccc1C1NC(=O)NC(C)=C1C(=O)Nc1cccc(C)c1C (stereo not given),0.7,18,31,0.8
COC(=O)Cc1c(C)nc2nc(-c3ccc(Cl)cc3)[nH]n2c1=O,1,-5,-3,1.1
CCOc1ccc(C2CC(c3cccc(C)c3)n3ncnc3N2)cc1 (stereo not given),0.2,54*,85*,0.5
O=C(COc1ccccc1)NCCc1cn2ccsc2n1,0.2,44,84*,0.6
Cc1ccc(NC(=O)c2ccc(CN3CCc4ccccc4C3)cc2)cc1,0.9,46,11,0.5
CCc1cc2cc(C(=O)N3CCN(c4ccccc4)CC3)sc2s1,0.6,63*,43,0.4
Cc1nc(-c2coc3cc(O)c(C)cc3c2=O)cs1,0.3,4,68*,1
O=C(O)CC(Cc1ccc(Br)cc1)C(=O)O (stereo not given),1,9,-4,0.9
CCN(C(=O)c1cnc(N2CCN(c3ncccn3)CC2)c2ccccc12)c1cccc(Cl)c1,0,85*,97*,0.2
COc1ccc(NC(=O)N2CCCC(c3nc(-c4ccc(C(C)C)cc4)no3)C2)cc1 (stereo not given),0.6,67*,36,0.3
CC(C)C(NC=C1C(=O)OC(C)(C)OC1=O)C(=O)O (stereo not given),1,65*,2,0.3
SMILES,CYP2C19 activ,CYP2C9 inhib,CYP2C19 inh,CYP2C9 act
O=C(Nc1ccccc1)NC1(C(=O)NCc2cccs2)CCCCC1,0.9,63*,13,0.4
CC1(C)CC(C#N)(N2CCOCC2)CCO1 (stereo not given),0.9,-12,10,1.1
CC(=O)Nc1ccc(S(=O)(=O)N2CCN(Cc3cccnc3)CC2)cc1,0.7,-2,29,1
Cc1cccc(Oc2sc(C(=O)c3ccccc3)c(N)c2C#N)c1,0.4,47,61*,0.5
COc1ccc(Cl)cc1N(CC(=O)N1CCN(Cc2ccccc2)CC1)S(C)(=O)=O,0.5,12,55*,0.9
O=c1c2ccccc2c(-c2ccccc2)nn1Cc1ccc(Cl)cc1,0.3,58*,66*,0.4
Cn1c(C(=O)N2CCCC(C(=O)NCCCc3ccccc3)C2)cc2sccc21 (stereo not given),0.7,23,33,0.8
CCC1CCCCN1C(=O)CN1C(=O)CSC1=O (stereo not given),0.8,13,16,0.9

# Bioassay records as filed in PubChem.
